# Results as given in PubChem BioAssay AID652106 (National Center for Advancing Translational Sciences (NCATS), 2013).
# In all, about 370,000 compounds went through this assay and about 500 (0.14%) were called active. About 2% were inconclusive and are not listed. Calls come from the whole dose curve; as a rule, active = well fitted activation curve with a large enough effect; inconclusive = small, poorly fitted or top-dose-only effect; inactive = no such curve, though single readings can be large or run the other way. What follows is part of a selection rich in actives, with near analogues and random picks from the rest. A call without a number means that no potency is given here.
# Assay: qHTS of alpha-syn Inhibitors; note: nearly all actives have a fitted effect of over 65% in size
# Conditions: Yeast expressing alpha-synuclein, BacTiter-Glo, 24 h; Potency: growth rescue; series mostly up to 46.1 µM
# Summary of the method: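 Rescue of yeast growth: cells expressing toxic alpha-synuclein, induced in galactose at OD600 0.02, incubated with compound 24 h at 30 C. ATP luminescence quantified growth; inhibitors of toxicity appear as activators.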
# Potency is the fitted concentration of half-maximal effect.
row,Compound,Potency
1,CN(C)C1=C2C=CC=CC2/C(=C2/C=Cc3ccccc32)C=C1 (stereo unspecified),inactive
2,Cc1ccc(NC(=O)NCC(c2cccnc2)N2CCOCC2)cc1 (stereo unspecified),5.62 µM (active)
3,O=C(Nc1ccccc1C(F)(F)F)c1nc(S(=O)(=O)Cc2ccccc2F)ncc1Cl,inactive
4,COc1ccc(Cl)cc1C(=O)NNC(=O)c1nc2nc(C)cc(C)n2n1,inactive
5,C=COC(=O)N1CCN(/[N+]([O-])=N/Oc2ccc([N+](=O)[O-])cc2[N+](=O)[O-])CC1,inactive
6,SCc1nc2ccc(Cl)cc2[nH]1,inactive
7,O=C(COC(=O)c1ccc(Oc2ccccc2)cc1)Nc1nnc(-c2ccccc2)o1,22.4 µM (active)
8,COc1cc(C(O)c2nc(-c3cnn(C)c3)cs2)ccc1F (stereo unspecified),inactive
9,COc1ccc(N2CCN(S(=O)(=O)c3ccc(-c4coc(C)n4)cc3)CC2)cc1,inactive
10,CC(=O)/C(C)=N/O,inactive
11,COc1c(C)c2c(c(O)c1C/C=C(\C)CCC(=O)O)C(=O)OC2,7.08 µM (active)
12,C/C(=N\NC(=O)c1cccc([N+](=O)[O-])c1)c1cccnc1,inactive
13,O=C(COC(=O)c1ccccc1OCCOc1ccccc1)Nc1cccc(Br)c1,inactive
14,Cc1c(NS(=O)(=O)c2ccc(Cl)cc2)c(=O)n(-c2ccccc2)n1C,inactive
15,Oc1ccc(N=Nc2nccs2)c(O)c1,2.24 µM (active)
16,COc1ccc(C(C)(O)c2nc(-c3ccc(C)c(C)c3)cs2)cc1 (stereo unspecified),3.16 µM (active)
17,O=C(NC(=S)NC1CCS(=O)(=O)C1)c1cccc([N+](=O)[O-])c1 (stereo unspecified),inactive
18,COc1ccc(OC)c(NC(=O)COC(=O)Cc2ccsc2)c1,inactive
19,CCC(=O)Nc1cccc(-c2nc3cc(C)ccc3o2)c1,inactive
20,Cc1ccc(-n2c(SCC(=O)c3ccccc3)nc3c([nH]c4ccccc43)c2=O)cc1,inactive
21,O=[N+]([O-])c1ccc(S(=O)(=O)N2CCN(c3nc(-c4ccccc4)nc4ccccc34)CC2)cc1,inactive
22,Nc1ccc(Oc2ccc(Cl)cc2)cc1,17.8 µM (active)

row,Compound,Potency
1,O=C(CN1C(=O)COc2ccc(S(=O)(=O)N3CCOCC3)cc21)N1CCN(c2cccc(Cl)c2)CC1,inactive
2,Cc1ccc(S(=O)(=O)N2CCN(c3nc(-n4cnc5ccccc54)nc4ccccc34)CC2)cc1,inactive
3,Cc1cccc(-n2ccnc2SCC(=O)Nc2cc(C(F)(F)F)ccc2Cl)c1,inactive
4,COc1cc2nc(N3CCCN(C)CC3)nc(NC(C)C)c2cc1OC,inactive
5,COc1cc(C(CC(=O)NCCC(C)C)N2Cc3ccccc3C2=O)cc(OC)c1OC (stereo unspecified),inactive
6,CN(C)c1ccc(/C=N\Nc2ccc([N+](=O)[O-])cc2[N+](=O)[O-])cc1Cl,inactive
7,COc1ccc(CN(Cc2ccccc2)C(=O)c2ccc(O)cc2)cc1COc1ccc(NC(C)=O)cc1,inactive
8,COc1ccc(Cn2c(=O)[nH]c3cc(C(=O)N4CCN(C(=O)c5ccco5)CC4)ccc3c2=O)cc1,inactive
9,COc1ccc(C(O)c2nc(-c3ccc4c(c3)OCO4)cs2)cc1 (stereo unspecified),22.4 µM (active)
10,OC(CBr)CN1CCCCC1 (stereo unspecified),inactive
11,CO[C@H]1O[C@@H]2O[C@@]3(C)CC[C@@H]4[C@@H](C)CC[C@@H]([C@H]1C)[C@@]24OO3,inactive
12,COc1ccc(CC(=O)Nc2nnc3n2CCS3)cc1OC,inactive
13,CN(N=O)c1ccc(C=C2c3ccccc3-c3ccccc32)cc1,inactive
14,COc1cccc(C(=O)c2sc3nc(-c4ccccc4)cc(C(F)(F)F)c3c2N)c1,inactive
15,O=[N+]([O-])c1ccc2c(c1)Nc1nc3ccccc3nc1N2,3.55 µM (active)
16,CSc1n[nH]c(-c2ccco2)n1,inactive
17,CC(C)CC1C(=O)N(Cc2cn(CC3CCCCC3)nn2)CCS(=O)(=O)N1Cc1ccc(-c2ccc(Cl)cc2)cc1 (stereo unspecified),1.58 µM (active)
18,CCOc1cc(C(=O)Nc2nnc3n2CCS3)cc(OCC)c1OCC,inactive
19,O=C1OCCN1C(=O)[C@H]1[C@H](c2ccccc2)C(c2ccc(F)cc2)=NN1c1ccccc1,inactive
20,CCCCCCCNc1ccc(/C=C/c2ccnc3ccccc23)cc1,inactive
21,CN(C)CCCn1c(-c2ccc(Cl)cc2)csc1=Nc1ccccc1,inactive
22,Cc1csc(NCC(=O)c2c[nH]c3ccccc23)n1,inactive

row,Compound,Potency
1,Cc1ccc(C(CNC(=O)Nc2ccccc2)N2CCN(C)CC2)cc1 (stereo unspecified),inactive
2,C=C1C=C(C(F)F)n2ncc(C(=O)NCCc3ccccc3OC)c2N1,inactive
3,O=C1OCCN1C(=O)[C@H]1[C@H](c2ccc(Cl)cc2)C(c2cccc(Cl)c2)=NN1c1ccc(Br)cc1,inactive
4,O=C(Nc1cccc2c1CCCC2)c1ccc(F)cc1,inactive
5,Cc1ccc(C)c2sc(NC(=O)c3ccc(S(=O)(=O)N4CCCC4)cc3)nc12,inactive
6,O=C(Nc1ccc([N+](=O)[O-])cc1)c1cnn2c1NC(=C1CC1)C=C2C(F)F,inactive
7,CC(C)(C)C1CCC(NC(=O)c2cnn3c2NC(=C2CC2)C=C3C(F)F)CC1 (stereo unspecified),inactive
8,O=C(O)C1=C/C(=C/C=[N+]2c3cc(O)c(O[C@H]4OC(CO)[C@@H](O)[C@@H](O)[C@@H]4O)cc3C[C@@H]2C(=O)[O-])C[C@H](C(=O)O)N1 (stereo partly specified),inactive
9,O=C(CC(=O)c1cccnc1)c1ccccc1,15.8 µM (active)
10,Cc1ccc(-c2nc3ccccn3c2Nc2ccc(F)cc2)o1,inactive
11,O=C(Oc1ccc([N+](=O)[O-])cc1)c1ccc2ccccc2n1,inactive
12,Oc1ccccc1-c1nc2ccc(Cl)cn2c1Nc1ccc2c(c1)OCCO2,inactive
13,Cc1ccccc1NC(=O)Cn1c(=O)n(Cc2ccco2)c(=O)c2ccc(C(=O)NC3CCCC3)cc21,inactive
14,COc1cc2[nH]c(C)c(CCN3CCN(c4ccccc4)CC3)c2cc1OC,inactive
15,O=C1COc2ccc(-c3csc(-c4ccc(Cl)cc4)n3)cc2N1,inactive
16,COc1ccc(Oc2cn[nH]c2-c2ccc(OC)cc2O)cc1,17.8 µM (active)
17,CCN1CCN(c2nc(Nc3cc(OC)ccc3OC)nc(Nc3cc(OC)ccc3OC)n2)CC1,inactive
18,O=C(CCS(=O)(=O)c1ccc2c(c1)NC(=O)CO2)Nc1cccc(C(F)(F)F)c1,inactive
19,O=[N+]([O-])c1cc2ccccc2nc1-c1ccccc1,inactive
20,Cc1nn(C)c(Oc2ccc(Cl)cc2)c1C=O,inactive
21,CCCCNC(=O)Cn1c(SCc2cccc(Cl)c2)nc2ccncc21,inactive
22,CCCCCCC1(C)NC(c2ccc3c(c2)OCO3)=CC(c2ccccc2O)N1 (stereo unspecified),inactive
